From PubChem BioAssay (NCATS) come the findings set out here.

Inconclusive results are not listed. A call without a number means that no potency is given here. Calls of active or inactive are those of the source. The call rests on the fitted dose curve; in most records, active means well fitted cell-killing curve with a large enough effect; inconclusive means small, poorly fitted or top-dose-only effect; inactive means flat fitted curve, though single readings scatter.
Potency means the concentration at half of the fitted maximal effect.

The nature of the assay: SDT Cancer Cell Toxicity qHTS against the NCATS CANVASS Library (AID 1347365). Further: nearly all actives have a fitted effect of over 60% in size. The following applies: SDT dog glioma viability, ATP luminescence, 72 h; series mostly up to 46.1 µM. The text has this:
Natural products and their derivatives continue to be wellsprings of nascent therapeutic potential. However, many laboratories have limited resources for biological evaluation, leaving their previously isolated or synthesized compounds largely or completely untested. To address this issue, the Canvass library of natural products was assembled (https://tripod.nih.gov/canvass), in collaboration with academic and industry researchers, for quantitative high-throughput screening (qHTS) across a diverse set of cell-based and biochemical assays. The pure (>85% purity by liquid chromatography/mass spectrometry [LC/MS]) Canvass library of 346 natural products were submitted by 45 academic laboratories and companies around the world. We collected pure natural products to circumvent deconvolution and structure elucidation due to time and resource limitations. The library was formatted into 1536-well plates and evaluated in 50 qHTS (in an 11-pnt concentration series) bioassays with broad scope of disease-relevant mechanisms. The resulting data set from 50 different assays was then systematically analyzed to identify overall trends and specific natural products with interesting biological activities. Reported herein are the results of each individual qHTS and their corresponding assay protocol. This assay uses ATP (luminescence) content to measure the cytotoxiciy of compounds on SDT dog glioma cancer cell line. National Center for Advancing Translational Sciences (NCATS), Rockville, MD National Institute of Health (NIH), Bethesda, Maryland
Cancer Cell Toxicity qHTS protocol: for cell lines G06, J3T, and SDT. 1. In a 1536 well, tissue culture treated white solid bottom plates (Corning 7494), 5 uL of SDT cell solution (final concentration of 500 cells / well) was dispensed using the Multidrop Combi dispenser (Thermo Fisher Scientific) into columns 2, 3, 5-48. 2. Control and Compounds were pin transferred (~23 nL volume) to the assay plates via Wako Pin-tool (Wako Automation, Richmond VA) equipped with a 1536 pin head. The compounds were transferred to columns 5-48 resulting in a final concentration ranging from 0.17 nM to 103 uM. Dose response titration of Bortezomib was pin transferred into column 2 (1mM; 1:2 dilution; 16 points) resulting to a final concentration range of 0.1 nM - 4.6 uM. 3. The assay plates were further incubated in the at 37C, 5% CO2, 95% Rh for 72 hr. 4. After incubation, 3 uL of CellTiterGlo reagent (Promega) was added to the assay plates (column 1-48, rows 1-32) and centrifuged for 15 sec at 1000 rpm to remove bubbles. 5. Luminescence signal was acquired via the ViewLux plate reader (PerkinElmer) using a clear emission filter, 2 sec exposure, and 1x binning settings.
Take `CNCCc1ccc(O)cc1`: the Potency entry is “inactive”.

Take `O=C(c1ccccc1O)c1[nH]c(Cl)c(Cl)c1-n1c(C(=O)c2ccccc2O)cc(Cl)c1Cl`: the Potency was 2.35 µM (active). The entry for `COc1ccc(C23Oc4cc(OC)cc(OC)c4[C@](O)([C@H](c4ccccc4)C2C(=O)NCCCCNC(=O)c2ccccc2)[C@@H]3O)cc1` (some centres not stated) is “inactive”; for `COC(=O)C1=C2Nc3ccccc3[C@@]23CCN2CC(C(C)=O)C1C[C@H]23` (some centres not stated) it is “inactive”. The entry for `CO[C@@H](/C=C/CC/C=C/C(=O)O)[C@@H](O)[C@H](C)[C@@H](O)/C(C)=C/[C@H](C)C(=O)CCCC1CC(=O)NC(=O)C1` is “inactive”; for `CC(=O)N[C@H]1CCN2CCC[C@H]12` it is “inactive”; for `CCC[C@H]1CC[C@H]2[C@H](C)CCC[C@H]2N1` it is “inactive”. The figure for `COc1ccc2c(c1)[nH]c1c(C)nccc12` is 24.1 µM (active).

On to `CC=C1CN(C=O)[C@H]2C[C@@H]1[C@@H](C(=O)OC)[C@@]13CCOC21Nc1ccccc13` (some centres not stated), for which the Potency result is “inactive”. The entry for `CC1=CC(=O)C2=C(C)C[C@H](O)[C@@H]3[C@H](OC(=O)[C@@H]3C)[C@@H]12` is “inactive”; for `C=C1[C@@H](C)[C@H]2[C@H](Cc3ccccc3)NC(=O)[C@]23OC(=O)/C=C/[C@H](O)CCC[C@@H](C)C/C=C/[C@H]3[C@@H]1O` it is 2.64 µM (active); for `CCCCC[C@@H]1OC(=O)[C@@H](C)N(C)C(=O)[C@H](CCCCC)OC(=O)C(C)N(C)C(=O)[C@H](CCCCC)OC(=O)[C@@H](C)N(C)C(=O)[C@H](CCCCC)OC(=O)C(C)N(C)C1=O` (some centres not stated) it is 16.6 µM (active). As for `CCC(=O)CCCCC[C@@H]1NC(=O)[C@H]2CCCCN2C(=O)[C@H]([C@@H](C)CC)NC(=O)[C@H](Cc2cn(OC)c3ccccc23)NC1=O`, the Potency was 1.05 µM (active). The entry for `CC1=CC2CC[C@@H]3[C@@H](C)C[C@H](C)[C@@H](C1)N23` (some centres not stated) is “inactive”; for `CCCC[C@@H]1CC[C@H]2CCCC(CCC)N12` (some centres not stated) it is “inactive”; for `NCCc1ccccc1` it is “inactive”.

`C[C@]12CC(O)C3[C@@H](CCC4C[C@@H](O)CC[C@@]43CO)[C@@]1(O)CCC2C1=CC(=O)OC1` (some centres not stated): the Potency was 2.64 µM (active). The entry for `CO[C@@H](/C=C/CC/C=C/C(=O)O)[C@@H](O)[C@H](C)/C=C(\C)[C@@H](O)[C@H](C)C(=O)CCCC1CC(=O)NC(=O)C1` is “inactive”. The entry for `CCN1C[C@]2(C)CC[C@@H](O)[C@]34C1[C@H](C[C@H]23)C12CCC(CC14)[C@](O)(CO)[C@H]2O` (some centres not stated) is “inactive”; for `CNCCc1ccccc1` it is 0.0469 µM (active). As for `CC[N@@+]1([O-])C[C@]2(C)CC[C@@H](O)[C@@]34C5C[C@H]6CC[C@@]5(C(C[C@H]23)C41)[C@H](O)[C@@]6(O)CO` (some centres not stated), the Potency entry was “inactive”.

`C[C@@H]1CC[C@@H](c2ccoc2)N2C[C@@]3(CC[C@@H]12)CS[C@@]1(CC[C@H]2[C@H](C)CC[C@@H](c4ccoc4)N2[C@@H]1O)C3`: the Potency is 6.62 µM (active).
